# Screening results (PubChem BioAssay)
# Compounds with a hit are over-represented: about 7.5% of the library has one in this group of screens.
# VACV mCherry inh – vaccinia inhibition (mCherry reporter); Vaccinia virus mCherry reporter infection, fluorescence; Potency, µM (series often up to 36.5 µM), inactives show at the highest dose activity change, negative = inhibition, most hits filed as inhibitors; hit rate 0.63% among 310,000; AID 720579; calls by dose curve; tested in A549 cells; also: potency is read from the fitted curve at half-maximal effect; nearly all actives have a fitted effect of over 35% in size
# FMDV inh – blocks foot and mouth disease virus. FMDV antiviral cell-based qHTS. Potency, µM (highest dose often 57.9 µM), for inactives: top-dose activity change, negative = inhibition, actives largely listed as inhibitors. hit rate 1.2% among 410,000. AID 1159524; calls by dose curve; tested in HEK293T cells; also: read-out not given here; potency is read from the fitted curve at half-maximal effect; nearly all actives have a fitted effect of over 45% in size
# VACV Venus inh – inhibitors of vaccinia virus (Venus reporter); Vaccinia virus Venus reporter expression, fluorescence; Potency, µM (highest dose often 36.5 µM), for the others: at the highest dose activity change, negative = inhibition, hits mostly inhibitors; hit rate 0.46% among 330,000; calls by dose curve; tested in A549 cells; also: potency is read from the fitted curve at half-maximal effect; nearly all actives have a fitted effect of over 30% in size
# FBPA Giardia inh – Giardia lamblia aldolase inhibition; purified Giardia FBPA; A8B2U2; AID 2451; Potency, µM (series often up to 59.6 µM), for inactives: at the top dose activity, negative = inhibition, usual class: inhibitors; hit rate 0.71% among 290,000; also: potency is read from the fitted curve at half-maximal effect; nearly all actives have a fitted effect of over 55% in size
# Target sequence (A8B2U2 whole entry, looked up): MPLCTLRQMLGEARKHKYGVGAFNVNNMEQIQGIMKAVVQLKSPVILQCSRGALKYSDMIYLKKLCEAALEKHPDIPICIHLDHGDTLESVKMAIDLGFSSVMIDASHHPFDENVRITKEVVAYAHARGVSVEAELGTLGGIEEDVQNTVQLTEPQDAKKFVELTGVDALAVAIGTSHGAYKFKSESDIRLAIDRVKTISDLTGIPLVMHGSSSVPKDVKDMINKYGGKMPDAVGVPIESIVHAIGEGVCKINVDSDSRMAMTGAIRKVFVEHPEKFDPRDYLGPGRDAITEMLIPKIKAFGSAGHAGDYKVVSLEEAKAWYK
#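 40 nM FBPA preincubated 10 min at RT with compound (up to 57.5 uM final), then substrate plus GAPDH/TPI/NAD/arsenate coupling and diaphorase/resazurin added. Fluorescence read after 20 min at RT, 525/598 nm.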
# HCV inh – inhibitors of hepatitis C virus infection. Huh7.5.1 HCVcc-Cre infection, luciferase reporter, 44 h. Potency, µM (doses to about 41.8 µM), without a hit: at the highest dose activity change, negative = inhibition, actives largely listed as inhibitors. hit rate 3.4% among 340,000. AID 651820; also: potency is read from the fitted curve at half-maximal effect
#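 1,000 cells/well; 4 h culture; + compound; + HCVcc-Cre (~0.5 moi); 44 h; luciferase substrate, RT 15 min; read 15 sec.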
# HCMV inh – blocks human cytomegalovirus replication. HFF cells, HCMV-luciferase reporter, 72 h; hits give low values. hit rate 4.5% among 410,000. activity change, negative = inhibition, % at 57.5 µM; in the data active = activity change below about -60%; inconclusive = no clear call, values can overlap the other calls; inactive = above about -39%
#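 Cell-based, HFFs, 1000 cells/well, 16 h 37C; cpds in DMSO + HCMV-luc, MOI 1 PFU/cell; 72 h 37C; OneGlo luminescence after 5 min RT; norm. to buffer vs Salinomycin 10uM.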
# Numbers without * were called inactive; i = inactive; ? = inconclusive; . = not tested or not shown. Unless noted, calls follow the shape of the dose curve; as a rule, active = well fitted curve in the direction sought with a large enough effect; inconclusive = small, poorly fitted or top-dose-only effect, or another doubt; inactive = no such curve, though single readings can be large; an effect the other way counts as inactive or inconclusive. % is scaled to controls: 0 for no effect and ±100 for the full control effect.
SMILES,VACV mCherry inh,FMDV inh,VACV Venus inh,FBPA Giardia inh,HCV inh,HCMV inh
CCc1cc2c(=O)n(Cc3ccco3)c(SCC(=O)NC3CCS(=O)(=O)C3)nc2s1 (stereo not given),0.5%,9.9%,10.9%,-1.0%,-18.7%,8.1
CCCCOc1ccc(CNC(=O)c2cccc(NC(=O)N3CCSc4ncccc43)c2)cc1,-16.7%,22.4µM*,-20.3%,.,.,0.0
CC(=O)Oc1c(S(=O)(=O)c2ccc(C)cc2)c(C)nn1C(C)(C)C,?,-18.6%,?,-7.4%,26.1%,12.2
CC[C@]12C(=O)N(C)C[C@H]([C@@H]3C(=O)N(C)C(=O)[C@@H]31)N2C(=O)c1ccc(C)cc1,-12.1%,-6.3%,-9.3%,.,14.1%,-2.5
CN(C)c1ccc(NC(=O)Nc2ccc3c(c2)c(=O)n(C)n3Cc2ccc(Cl)cc2)cc1,-29.6%,-22.6%,-18.4%,.,.,-88.1*
O=C1c2cccc3cccc(c23)C(=O)C1(O)O,-16.9%,22.4µM*,-6.3%,.,-25.8%,-68.9*
O=C(CN1C2CCCC1CC(NC(=O)C1CCCCC1)C2)Nc1ccccc1C(F)(F)F (stereo not given),i,?,-17.6%,-2.3%,10µM*,-33.0
Cc1ccccc1Nc1c(-c2ccccc2O)nc2sccn12,-16.5%,-10.4%,-12.5%,.,.,-64.4*
Cc1cccc(-n2ncc3c(N4CCCC4)ncnc32)c1,-17.8%,.,-7.6%,0.0%,?,-1.7
CCN(CC)S(=O)(=O)c1cccc(C(=O)NC(C(=O)NNC(=O)c2ccccc2F)C(C)C)c1 (stereo not given),i,-4.5%,-22.6%,.,-1.5%,-12.0
O=[N+]([O-])c1ccc(N/N=C/c2ccc(O)c(O)c2O)c(S(=O)(=O)N2CCOCC2)c1,0.2%,?,6.3%,9.98µM*,?,-23.2
NC(=O)c1cc(-c2ccccc2)nc(N2CCOCC2)n1,.,0.0%,-25.9%,2.3%,5.01µM*,-5.4
Cc1cccc(NC(=O)CSc2nc(C3CC3)nc3ccccc23)c1,-28.3%,4.5%,-24.1%,6.5%,-17.7%,?
O=S(=O)(NCCNc1ncc(C(F)(F)F)cc1Cl)C(F)(F)F,-5.5%,-6.0%,-26.7%,-4.1%,?,-71.5*
COc1ccc(N2CSC(=S)N(c3ccc(OC)cc3)C2)cc1,-7.4%,4.7%,-9.7%,.,.,-19.1
COc1cccc(/C=N/Nc2nnc(C)n2N)c1O,7.08µM*,-5.0%,?,-10.5%,16.3%,8.5
Cn1c(COc2ccc(Br)cc2)nnc1SC1CCc2ccccc2C1=O (stereo not given),-20.6%,31.6µM*,-7.5%,17.7µM*,?,-1.4
COc1ccc2c(c1)c(C(=O)O)c(C)n2-c1ccccc1,9.2%,-11.6%,-13.6%,12.4%,?,12.7
COc1ccc(S(=O)(=O)NCc2ccncc2)cc1NC(=O)c1ccc(Cl)cc1,-12.2%,-6.4%,-9.4%,.,?,-63.0*
CCCCC(=O)Nc1ccc(C2C(=O)c3ccccc3C2=O)cc1,-14.2%,?,-0.2%,.,10µM*,55.2
COc1ccc(-c2n[nH]c3c2cnc2cc(OC)c(OC)cc23)cc1,-9.3%,-0.2%,10.5%,.,.,-8.8
COc1ccc(CNC(=O)c2cnn(-c3nccc(-c4ccco4)n3)c2C)cc1OC,?,35.0%,-14.0%,.,.,.
O=S(=O)(NCC1CCCO1)c1ccc(Cl)c2ccccc12 (stereo not given),-9.2%,83.4%,-10.2%,.,.,-84.0*
CC(=O)NNc1nc(-c2ccc(NC(C)=O)cc2)cs1,.,-15.7%,.,-10.3%,8.3%,?
CCc1ccc(S(=O)(=O)/N=C2\C=CC(=O)c3ccccc32)cc1,.,.,.,7.06µM*,.,.
SMILES,VACV mCherry inh,FMDV inh,VACV Venus inh,FBPA Giardia inh,HCV inh,HCMV inh
COc1ccccc1N(C(=O)c1csnn1)C(C(=O)NC1CCCC1)c1ccccc1 (stereo not given),i,25.3%,6.4%,8.4%,11.2%,-2.1
O=C1/C(=C\c2ccc(O)cc2)SC(=S)N1Cc1ccccc1,-5.4%,-20.1%,i,1.4%,11.7%,-27.2
COc1ccc(OC)c(CNS(=O)(=O)c2ccc(-c3cc(C(F)(F)F)on3)s2)c1,i,0.0%,-24.0%,.,.,-70.3*
Nc1c(C(=O)Nc2ccc(Cl)c(C(=O)O)c2)sc2nc3c(cc12)CCCC3,-11.3%,-0.3%,-12.5%,.,2.9%,-6.1
Cc1cccc2c1NC(=O)/C2=C\C(=O)c1cccs1,-18.4%,?,-12.4%,-7.1%,29.7%,-10.5
Cc1ccc(-c2noc(CCC(=O)NCC3CCN(Cc4cccc(C)c4)CC3)n2)cc1,.,?,?,-15.0%,1.12µM*,?
O=C(Nc1ccc(-c2nc3ncccc3o2)cc1)c1ccc([N+](=O)[O-])o1,-29.7%,3.9%,-21.6%,2.1%,3.55µM*,-75.6*
OC1(c2cccnc2)CCN(Cc2ccc3c(c2)CN(Cc2cccc(C(F)(F)F)c2)CCO3)CC1,-27.4%,?,-23.5%,.,.,.
Cc1ccc(S(=O)(=O)NCC(=O)N(c2ccccc2)C(C(=O)NCc2ccccc2)c2ccco2)cc1 (stereo not given),-10.2%,0.0%,?,-7.5%,3.4%,-85.5*
Cc1csc2nc(COC(=O)c3ccc(NC(=O)C(C)C)cc3)cc(=O)n12,i,5.0%,-22.3%,.,.,-34.3
CCN(CC)S(=O)(=O)c1ccc(N2CCOCC2)c(NS(=O)(=O)c2cc(C(C)(C)C)ccc2C)c1,-8.5%,-8.4%,?,-3.6%,?,-68.8*
O=C(NCC(c1ccco1)N1CCCCC1)c1ccc([N+](=O)[O-])s1 (stereo not given),?,-8.7%,?,.,0.562µM*,9.3
Cc1ccnc(NS(=O)(=O)c2ccc(NC(=O)c3ccc([N+](=O)[O-])s3)cc2)n1,.,-9.7%,.,6.8%,4.4%,-96.2*
Cc1c(C(=O)N2CCCC2)oc2c1-c1nn(CC(=O)NCc3cccc(Br)c3)cc1CC2,-5.9%,-17.7%,-18.6%,.,.,-27.1
Cc1cc(-n2c(C)cc(C(=O)COc3ccc(F)c(F)c3)c2C)no1,.,44.2%,.,.,10µM*,.
COc1ccccc1C(=O)Nc1ccnn1C1CCN(Cc2ccn[nH]2)CC1,-15.3%,-4.5%,-5.9%,.,-0.7%,?
CN(C)CCNC(=O)c1ccc2c(=O)n(Cc3ccc(Cl)cc3)c(=S)[nH]c2c1,-10.3%,-9.5%,-21.5%,18.6%,?,12.0
c1ccc2c(Nc3ccc4c(c3)OCCO4)c3c(nc2c1)CCCC3,?,-19.1%,?,10.0%,?,-72.9*
CCOc1ccc(S(=O)(=O)N2CCN(CN3C(=O)CC4(CCCC4)C3=O)CC2)cc1,.,-20.3%,.,.,7.6%,-24.4
CCCCNC(=S)NNC(=O)C1=NN(c2cc(C)ccc2C)C(=O)CC1,-3.4%,-14.6%,-15.3%,-3.4%,3.6%,15.2
CC(C)CCn1nnnc1CN1CCN(C(c2ccccc2)c2ccccc2)CC1,-19.7%,?,-22.4%,-4.8%,?,-36.8
CC(=O)Nc1ccc(/C=C/C(=O)c2ccc3c(c2)OCCO3)cc1,?,-28.2%,-20.4%,6.9%,-12.3%,-13.4
C#Cc1ccc([C@H]2C=C(C(=O)N3CCN(Cc4ccccc4)CC3)O[C@@H](OCc3ccc(CO)cc3)C2)cc1,-20.4%,-27.9%,?,-4.5%,?,-76.0*
CCOc1ccccc1NC(=O)CN(c1ccc(OC)cc1)S(=O)(=O)c1c(C)noc1C,.,-10.2%,.,-7.5%,?,-38.8
COc1ccc(/C=C/C(=O)c2ccc(NC3=NCCCS3)cc2)cc1OC,-28.1%,15.8µM*,?,4.6%,?,86.6
